Data taken from PubChem BioAssay (Tox21).
Values joined by “and” are separate entries in the source; they are usually repeats but may differ in a detail not shown here. Identical values can stand only once. Results filed as inconclusive are left out. Entries that show only a call come without a potency. Some compounds were tested as several samples or in several runs, with calls that do not always agree. Active and inactive are the calls of the source. Unless noted, calls follow the shape of the dose curve; as a rule, active = well fitted curve in the direction sought with a large enough effect in the repeat runs; inconclusive = weak or mixed curves; inactive = no such curve, though single readings can be large; an effect the other way counts as inactive or inconclusive.

Legend:
[1] = qHTS assay to test for compound auto fluorescence at 535 nm (green) in HEK293 cells (AID 720680); also: potency is read from the fitted curve at half-maximal effect
[2] = qHTS assay to test for compound auto fluorescence at 460 nm (blue) in HEK293 cell free culture (AID 720681)
How it was run: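 Blue fluorescence (Ex 405/Em 460 nm, triamterene-equivalent) was read immediately after pin transfer of compound or DMSO into medium (DMEM, 10% FBS) without cells.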

[3] = qHTS assay to test for compound auto fluorescence at 535 nm (green) in HEK293 cell free culture (AID 720682); also: potency is read from the fitted curve at half-maximal effect
How it was run: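 Green-channel intensity (Ex/Em 485/535 nm) was recorded from compound-treated wells containing only DMEM with 10% FBS. Fluorescein provided the equivalency standard.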

[4] = qHTS assay to test for compound auto fluorescence at 590 nm (red) in HEK293 cell free culture (AID 720683); also: potency is read from the fitted curve at half-maximal effect
How it was run: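 Red-channel autofluorescence of compounds in culture medium (DMEM, 10% FBS), no cells, measured at 540/590 nm. Rose Bengal sodium is the reference fluorophore for equivalence.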

[5] = qHTS assay to test for compound auto fluorescence at 590 nm (red) in HepG2 cell free culture (AID 720684); also: potency is read from the fitted curve at half-maximal effect
How it was run: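 Steps: dispense MEM/10% FBS medium, no cells; pin compound or DMSO vehicle; read red channel, Ex/Em 540/590 nm. Output given as Rose Bengal sodium equivalents.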

[6] = qHTS assay to test for compound auto fluorescence at 460 nm (blue) in HepG2 cell free culture (AID 720685)
How it was run: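 Compound (23 nL) or DMSO pinned into cell-free MEM with 10% FBS; blue fluorescence read at 405/460 nm excitation/emission, expressed as auto-fluorescence equivalency to triamterene.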

[7] = qHTS assay to test for compound auto fluorescence at 535 nm (green) in HepG2 cell free culture (AID 720686); also: potency is read from the fitted curve at half-maximal effect
[8] = biological target: Glucocorticoid receptor (Homo sapiens) (UniProt P04150); test: qHTS assay to identify small molecule agonists of the glucocorticoid receptor (GR) signaling pathway (AID 720691; active = well fitted activation curve with a large enough effect in the signal ratio in the repeat runs, not every such curve was filed as active; the % refers to the signal ratio)
Glucocorticoid receptor (Homo sapiens), sequence (P04150 whole entry, looked up): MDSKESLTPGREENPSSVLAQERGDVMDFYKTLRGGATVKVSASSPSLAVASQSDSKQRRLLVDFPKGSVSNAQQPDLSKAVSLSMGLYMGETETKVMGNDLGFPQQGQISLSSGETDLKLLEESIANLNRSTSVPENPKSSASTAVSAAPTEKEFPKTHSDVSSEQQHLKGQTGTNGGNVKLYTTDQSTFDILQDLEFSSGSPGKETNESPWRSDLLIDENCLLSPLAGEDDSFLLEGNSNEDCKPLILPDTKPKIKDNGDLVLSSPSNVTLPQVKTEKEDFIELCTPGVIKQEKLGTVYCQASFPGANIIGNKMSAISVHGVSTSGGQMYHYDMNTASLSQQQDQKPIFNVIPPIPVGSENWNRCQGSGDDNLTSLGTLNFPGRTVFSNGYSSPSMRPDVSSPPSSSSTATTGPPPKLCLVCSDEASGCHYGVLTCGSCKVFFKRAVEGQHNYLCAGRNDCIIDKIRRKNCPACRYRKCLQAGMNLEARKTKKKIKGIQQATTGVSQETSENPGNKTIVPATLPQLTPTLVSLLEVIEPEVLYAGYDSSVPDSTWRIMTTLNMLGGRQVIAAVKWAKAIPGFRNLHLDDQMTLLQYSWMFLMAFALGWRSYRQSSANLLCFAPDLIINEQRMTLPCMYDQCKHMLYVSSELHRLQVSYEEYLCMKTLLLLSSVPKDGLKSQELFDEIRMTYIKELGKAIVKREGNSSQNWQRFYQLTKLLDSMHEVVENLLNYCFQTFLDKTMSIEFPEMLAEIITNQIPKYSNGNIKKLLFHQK
How it was run: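 Agonist mode in a HeLa line carrying a GRE-controlled beta-lactamase reporter. Compounds act for 18 h at 37 C before a 2 h room-temperature FRET substrate step and fluorescence reading.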

[9] = biological target: Glucocorticoid receptor (Homo sapiens) (UniProt P04150); test: qHTS assay to identify small molecule antagonists of the glucocorticoid receptor (GR) signaling pathway (AID 720692; active = well fitted inhibition curve with a large enough effect in the signal ratio in the repeat runs, not every such curve was filed as active; the % refers to the signal ratio; also: potency is read from the fitted curve at half-maximal effect)
How it was run: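 Cells plated, rested 4 h at 37 C/5% CO2; compounds in DMSO pin-transferred; dexamethasone added to 5 nM final; 18 h at 37 C; B/G FRET substrate added, 2 h room temperature; fluorescence measured.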

[10] = qHTS assay to identify small molecule antagonists of the glucocorticoid receptor (GR) signaling pathway - cell viability counter screen (AID 720693); also: nearly all actives have a fitted effect of over 55% in size; also: potency is read from the fitted curve at half-maximal effect
[11] = qHTS assay for identifying genotoxic compounds that show differential cytotoxicity against isogenic chicken DT40 cell lines with known DNA damage response pathways - wild type cell line (AID 743012); also: nearly all actives have a fitted effect of over 60% in size; also: potency is read from the fitted curve at half-maximal effect
How it was run: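 Cells (DT40 wild type, 300/well) are treated with DMSO-dissolved compounds after a ~0.5 h pre-incubation and kept 40 h at 37 C/5% CO2. Viability is then measured by CellTiter-Glo luminescence following 30 min at room temperature.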

[12] = qHTS assay for identifying genotoxic compounds that show differential cytotoxicity against isogenic chicken DT40 cell lines with known DNA damage response pathways - Rev3 mutant cell line (AID 743014); also: nearly all actives have a fitted effect of over 55% in size; also: potency is read from the fitted curve at half-maximal effect
[13] = qHTS assay for identifying genotoxic compounds that show differential cytotoxicity against isogenic chicken DT40 cell lines with known DNA damage response pathways - Rad54/Ku70 mutant cell line (AID 743015); also: nearly all actives have a fitted effect of over 60% in size; also: potency is read from the fitted curve at half-maximal effect
[14] = qHTS assay to identify small molecule antagonists of the androgen receptor (AR) signaling pathway - cell viability counter screen (AID 743033; also: nearly all actives have a fitted effect of over 45% in size; also: potency is read from the fitted curve at half-maximal effect)
[15] = qHTS assay to identify small molecule antagonists of the androgen receptor (AR) signaling pathway using the MDA cell line - cell viability counter screen (AID 743041; also: nearly all actives have a fitted effect of over 45% in size; also: potency is read from the fitted curve at half-maximal effect)
How it was run: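 Cells were plated at 3,000 per well and left 5 h. Compounds in DMSO were then pinned in, followed by R1881. After 16 h at 37C, CellTiter-Fluor fluorescence gave viability.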

[16] = qHTS assay to test for compound auto fluorescence at 460 nm (blue) in HepG2 cells (AID 720687)
How it was run: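 Blue-channel autofluorescence (Ex/Em 405/460 nm, triamterene-equivalent) was measured after 1 hr compound exposure at 37 C, 5% CO2. Cells were HepG2, plated overnight at 37 C in MEM plus 10% FBS.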

[17] = biological target: Androgen receptor (Homo sapiens) (UniProt P10275); test: qHTS assay to identify small molecule antagonists of the androgen receptor (AR) signaling pathway (AID 743035; active = well fitted inhibition curve with a large enough effect in the signal ratio in the repeat runs, not every such curve was filed as active; the % refers to the signal ratio; also: potency is read from the fitted curve at half-maximal effect)
Androgen receptor (Homo sapiens), sequence (P10275 whole entry, looked up): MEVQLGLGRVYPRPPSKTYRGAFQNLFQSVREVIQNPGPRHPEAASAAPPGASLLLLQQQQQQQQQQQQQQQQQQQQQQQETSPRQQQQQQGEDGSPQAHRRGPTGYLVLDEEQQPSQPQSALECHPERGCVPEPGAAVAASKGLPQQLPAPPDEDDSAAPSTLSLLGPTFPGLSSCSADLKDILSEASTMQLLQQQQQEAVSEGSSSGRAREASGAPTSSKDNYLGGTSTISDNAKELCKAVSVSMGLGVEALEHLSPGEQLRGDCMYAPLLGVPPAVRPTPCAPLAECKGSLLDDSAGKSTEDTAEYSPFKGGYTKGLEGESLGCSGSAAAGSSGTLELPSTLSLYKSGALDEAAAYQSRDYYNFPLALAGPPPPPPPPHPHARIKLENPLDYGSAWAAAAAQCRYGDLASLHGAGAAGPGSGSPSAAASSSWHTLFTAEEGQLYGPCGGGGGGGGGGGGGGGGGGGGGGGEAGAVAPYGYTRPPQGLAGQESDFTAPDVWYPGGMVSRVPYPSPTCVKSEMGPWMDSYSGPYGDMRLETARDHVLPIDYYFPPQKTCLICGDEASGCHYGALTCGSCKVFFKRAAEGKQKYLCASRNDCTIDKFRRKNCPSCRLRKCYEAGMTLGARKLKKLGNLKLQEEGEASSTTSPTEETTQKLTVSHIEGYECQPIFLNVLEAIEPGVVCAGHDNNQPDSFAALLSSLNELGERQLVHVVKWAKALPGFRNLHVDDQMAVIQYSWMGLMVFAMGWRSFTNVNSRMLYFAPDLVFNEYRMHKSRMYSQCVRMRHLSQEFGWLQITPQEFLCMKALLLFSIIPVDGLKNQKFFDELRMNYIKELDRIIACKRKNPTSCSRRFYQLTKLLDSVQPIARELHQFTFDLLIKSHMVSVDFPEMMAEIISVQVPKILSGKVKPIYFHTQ
How it was run: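 Antagonism is scored as loss of R1881-driven beta-lactamase reporter expression in HEK293 cells carrying the reporter under a UAS element, after 16 h co-treatment at 37C and a 2 h room-temperature FRET substrate read.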

[18] = biological target: Androgen receptor (Homo sapiens) (UniProt P10275); test: qHTS assay to identify small molecule agonists of the androgen receptor (AR) signaling pathway using the MDA cell line (AID 743040; also: nearly all actives have a fitted effect of over 20% in size)
How it was run: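 Cells plated, 5 h at 37C/0% CO2; compound or DMSO pinned; 16 h at 37C; ONE-Glo added; luminescence measured after 30 min at room temperature. Reporter line: MDA-kb2 with MMTV-luciferase responsive to AR and GR.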

[19] = biological target: Androgen receptor (Homo sapiens) (UniProt P10275); test: qHTS assay to identify small molecule antagonists of the androgen receptor (AR) signaling pathway using the MDA cell line (AID 743042; also: nearly all actives have a fitted effect of over 55% in size; also: potency is read from the fitted curve at half-maximal effect)
How it was run: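 Antagonist mode: compounds plus R1881 agonist added to MDA-kb2 AR-luc cells, incubated 16 h at 37C. Luciferase reporter luminescence quantified, with multiplexed CellTiter-Fluor readout for cell viability.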

[20] = biological target: Androgen receptor (Homo sapiens) (UniProt P10275); test: qHTS assay to identify small molecule agonists of the androgen receptor (AR) signaling pathway (AID 743036; active = well fitted activation curve with a large enough effect in the signal ratio in the repeat runs, with a control signal flat, not every such curve was filed as active; the % refers to the signal ratio)
How it was run: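 Cell-based FRET reporter assay: HEK293 line with a UAS-beta-lactamase construct, compounds added in DMSO, 16 h exposure at 37C, then 2 h substrate step at room temperature and fluorescence intensity read.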
Tags tell the direction and shape of the fitted curve or compound fluorescence and quenching.

Row | SMILES | Potency [1] | outcome [2] | Potency [3] | Potency [4] | Potency [5] | outcome [6] | Potency [7] | Potency [8] | Potency [9] | Potency [10] | Potency [11] | Potency [12] | Potency [13] | Potency [14] | Potency [15] | outcome [16] | Potency [17] | Potency [18] | Potency [19] | outcome [20]
1 | COc1ccc(C(=O)CC(=O)c2ccc(C(C)(C)C)cc2)cc1 | inactive | inactive | inactive | inactive | inactive | inactive | inactive | inactive | inactive | inactive | inactive | inactive | inactive | inactive | inactive | – | – | – | – | –
2 | Cc1cc2nc3c(=O)[nH]c(=O)nc-3n(C[C@H](O)[C@H](O)[C@H](O)CO)c2cc1C | 35.5 µM [fluorescent] (active) [middle of 4 runs] | inactive | 31.6 µM [fluorescent] (active) [middle of 4 runs] | inactive | inactive | inactive | 17.8 µM [fluorescent] (active) and 39.8 µM [fluorescent] (active) and 35.5 µM [fluorescent] (active) | inactive | – | inactive | inactive | inactive | 18.8 µM (active) and inactive | inactive | – | inactive | – | – | – | –
3 | O=C1OC2(c3cc(Br)c(O)c(Br)c3Oc3c2cc(Br)c(O)c3Br)c2c(Cl)c(Cl)c(Cl)c(Cl)c21 | inactive | inactive | inactive | 2 µM [fluorescent] (active) and 14.1 µM [fluorescent] (active) | 1.78 µM [fluorescent] (active) and 10 µM [fluorescent] (active) | inactive | 28.2 µM [fluorescent] (active) | inactive | 49.1 µM (active) and inactive | – | – | inactive | inactive | inactive | 4.33 µM (active) and 37.1 µM (active) | inactive | – | – | – | –
4 | O=C1c2cccc(O)c2C(=O)c2c(O)cccc21 | inactive | inactive | inactive | inactive | inactive | inactive | inactive | – | – | inactive | inactive | inactive | – | inactive | inactive | inactive | – | – | – | –
5 | COc1cc([C@@H]2c3cc4c(cc3[C@H](O)[C@H]3COC(=O)[C@H]23)OCO4)cc(OC)c1OC | inactive | inactive | inactive | inactive | inactive | inactive | inactive | inactive | – | inactive | 26.6 nM (active) and 24.3 nM (active) | 29.8 nM (active) and 19.3 nM (active) | – | inactive | inactive | inactive | 37.9 nM (active) | inactive | inactive | –
6 | O=CCCCC=O | inactive | inactive | inactive | inactive | inactive | inactive | inactive | inactive | – | inactive | 6.11 µM (active) | 2.17 µM (active) | inactive and 2.73 µM (active) | inactive | inactive | inactive | – | – | – | –
7 | O=[N+]([O-])c1ccc2c(c1)Cc1ccccc1-2 | inactive | inactive | inactive | inactive | inactive | inactive | inactive | inactive | – | inactive | inactive | inactive | – | inactive | inactive | inactive | – | – | – | –
8 | COC(C)COC(C)COC(C)CO (stereo not given) | inactive | inactive | inactive | inactive | inactive | inactive | inactive | – | – | – | inactive | inactive | inactive | inactive | inactive | inactive | inactive | inactive | inactive | inactive
9 | Cc1ccc(C(=O)c2cc(O)c(O)c([N+](=O)[O-])c2)cc1 | inactive | inactive | inactive | inactive | inactive | inactive | inactive | inactive | 34.7 µM (active) | – | – | – | 48.6 µM (active) | inactive | inactive | inactive | – | – | – | –
10 | C[Si](C)(C)O[Si](C)(C)C | inactive | inactive | inactive | inactive | inactive | inactive | inactive | – | – | – | inactive | – | inactive | inactive | inactive | inactive | – | – | – | –
11 | O=C(c1ccc(OCCN2CCCCC2)cc1)c1c(-c2ccc(O)cc2)sc2cc(O)ccc12 | inactive | inactive | inactive | inactive | inactive | inactive | inactive | – | – | 23.9 µM (active) | 3.35 µM (active) and 27.3 µM (active) and 5.45 µM (active) | – | – | 21.9 µM (active) and 38.9 µM (active) | 68.7 µM (active) and 61.1 µM (active) | inactive | – | – | – | –
12 | OCCO | inactive | inactive | inactive | inactive | inactive | inactive | inactive | – | – | inactive | inactive | – | – | inactive | inactive | inactive | inactive | inactive | inactive | inactive
13 | CCCCCCCCCCCO | inactive | inactive | inactive | inactive | inactive | inactive | inactive | – | – | – | inactive and 48.6 µM (active) | inactive and 54.5 µM (active) | inactive and 61.1 µM (active) | inactive | inactive | inactive | – | – | – | –
14 | CC(C)Oc1ccc2c(=O)c(-c3ccccc3)coc2c1 | inactive | inactive | inactive | inactive | inactive | inactive | inactive | inactive | – | – | 6.68 µM (active) | 4.22 µM (active) | – | inactive | inactive | inactive | – | – | – | –
15 | Nc1ncn([C@@H]2O[C@H](CO)[C@@H](O)[C@H]2O)c(=O)n1 | inactive | inactive | inactive | inactive | inactive | inactive | inactive | inactive | 3.01 µM (active) and 1.74 µM (active) | – | 1.88 µM (active) and 1.54 µM (active) | – | 841 nM (active) and 386 nM (active) | – | inactive | inactive | 3.38 µM (active) and 1.1 µM (active) | inactive | 5.96 µM (active) and 2.73 µM (active) | inactive
